Laboratory results as given in PubChem BioAssay (NCI).
Several values for one entry are separate records, joined by “and”; a condition that tells them apart may be missing. Equal values may be shown once. Compounds without any hit were thinned out: in the full panel of roughly 83,000, 20% have a hit.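 Note: values are percent growth. 100 is the growth of untreated cells, values between 100 and 0 indicate rising inhibition; between -100 and 0 indicates cell death.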 Values without a mark were called inactive. Activity calls are given as the source filed them. How the source made its calls: active means growth percent below 10; inactive means the rest.

What was measured:
Assay in all cases: NCI-60 one-dose screen, 48 h (100 = growth as untreated, 0 = no growth, -100 = all killed)
Conditions in all cases: 10 µM unless noted
[1] = test system: SK-MEL-2 melanoma
[2] = test system: EKVX NSCLC
[3] = test system: SN12C renal
[4] = test system: UO-31 renal
[5] = test system: TK-10 renal
[6] = test system: ACHN renal
[7] = test system: CAKI-1 renal
[8] = test system: A498 renal
[9] = test system: CCRF-CEM leukemia
[10] = test system: MOLT-4 leukemia
[11] = test system: SR leukemia
[12] = test system: RPMI-8226 leukemia
[13] = test system: OVCAR-8 ovarian
[14] = test system: OVCAR-5 ovarian
[15] = test system: OVCAR-4 ovarian
[16] = test system: SK-OV-3 ovarian
[17] = test system: IGROV1 ovarian
[18] = test system: OVCAR-3 ovarian
[19] = test system: HS 578T breast
[20] = test system: NCI/ADR-RES ovarian

Row | SMILES | growth [1] | growth [2] | growth [3] | growth [4] | growth [5] | growth [6] | growth [7] | growth [8] | growth [9] | growth [10] | growth [11] | growth [12] | growth [13] | growth [14] | growth [15] | growth [16] | growth [17] | growth [18] | growth [19] | growth [20]
1 | CC1=C2[C@@H](CC1)[C@]1(C)O[C@@](C(C)C)(C[C@H]1OC(=O)CO)[C@H]2OC(=O)C1CC1c1ccccc1 (stereo not given in full) | 75.8% | 93.8% | 61.5% | 54.2% | 88% | 43.1% | 74.1% | -20% (active) | 96.1% | 75.6% | 82% | 88.8% | 65.6% | 78.2% | 102% | 108% | 87.5% | 96.5% | -2.94% (active) | 69%
2 | COc1ccc(C2=C(CN)C(O)NC(=NCC(=O)c3ccc4ccccc4c3)N2)cc1 (stereo not given) | 99.9% | 113% | 103% | 81% | 98.1% | 94.5% | 94.5% | 118% | 110% | 98% | 99.4% | 119% | 98.8% | 99.8% | 107% | 89.4% | 102% | 99.9% | 116% | 103%
3 | COc1ccc(-c2ccccc2)cc1-c1c(Nc2cc(Cl)cc(Cl)c2O)c(=O)c1=O | -26.5% (active) | 10.2% | 6.31% (active) | 6.3% (active) | 12.8% | 3.24% (active) | -12.6% (active) | -17.6% (active) | 19.5% | 13.2% | 23.2% | 25.4% | 12.3% | 28.7% | 16.8% | -10.8% (active) | 31% | 5.32% (active) | 3.42% (active) | 1.38% (active)
4 | COc1ccc(NC(=O)Nc2ccccc2CNc2nc(Nc3ccc(OCCN4CCCC4)cc3)ncc2Cl)cc1 | -20.2% (active) | 55.4% | -44.2% (active) | -86% (active) | 1.49% (active) | -94.7% (active) | -79.1% (active) | 51.9% | 1.9% (active) | 1.79% (active) | 11.6% | -18.5% (active) | -18.2% (active) | 21.1% | -74.3% (active) | 58.5% | 24.3% | -83.8% (active) | -67.7% (active) | 6.48% (active)
5 | O=[N+]([O-])c1cc(C(F)(F)F)ccc1Sc1ccc(C(F)(F)F)cc1[N+](=O)[O-] | 73.3% | 87% | 72.8% | 77.3% | 98.7% | 86.6% | 44.7% | 87% | 14.5% | 9.53% (active) | 7.21% (active) | 34.2% | 85.7% | 132% | 44.6% | 56% | 77.7% | 92.3% | 66.3% | 82.5%
6 | O=C1C(Nc2ccc(Cl)cc2)=C(I)C(=O)c2ncccc21 | 70% | 62.2% | -22.1% (active) | -51% (active) | 47.5% | -98.8% (active) | -17% (active) | 99.6% | 6.74% (active) | -1.19% (active) | 4.45% (active) | -2.24% (active) | -65.1% (active) | 60.4% | -91.4% (active) | 83.3% | -76.2% (active) | -88.3% (active) | 39.9% | -0.0242% (active)
7 | CC(=O)c1nn(-c2ccccc2)/c(=N/N=Cc2cn(-c3ccccc3)nc2-c2cc3ccccc3oc2=O)s1 | 103% | 97.2% | 105% | 84% | 103% | 101% | 88.5% | 120% | 101% | 95.9% | 88.1% | 102% | 103% | 106% | 104% | 106% | 107% | 116% | 115% | 107%
8 | COc1cc(CNC(=O)CCCC/C=C/C(C)C)ccc1O | 93.3% and 108% | 103% and 97.3% | 92.4% and 91.9% | 57.7% and 59% | 200% and 103% | 99.7% | 92.1% and 82.2% | 112% and 113% | 55.8% and 58.3% | 84.2% and 73.4% | 91.7% and 99% | 100% and 94.7% | 109% | 92.7% | 93.3% and 104% | 117% and 105% | 96.8% and 88.2% | 84.5% and 119% | 91.5% and 111% | 113% and 97.5%
9 | O=C(CC1(O)C(=O)Nc2ccc(Br)cc21)c1ccc(Cl)cc1 (stereo not given) | 97.2% | 93.8% | 102% | 75.9% | 123% | 113% | 98.9% | 97.7% | 103% | 101% | 103% | 96.7% | 96.6% | 124% | 97% | 88.3% | 93.2% | 102% | 91.7% | 104%
10 | COC1=CC(c2ccc[nH]2)=N/C1=C\c1[nH]c(C)c(C(=O)Oc2ccccc2)c1C | -68.6% (active) | -19.9% (active) | 0.383% (active) | -87.2% (active) | -6.73% (active) | -90.3% (active) | -23.8% (active) | -46.7% (active) | 18.6% | 3.87% (active) | 6.67% (active) | -13.4% (active) | -13.8% (active) | -41.5% (active) | -48.8% (active) | 1.25% (active) | -35.4% (active) | -39.7% (active) | -27.5% (active) | -3.96% (active)
11 | O=C1CCCCN1CCCCC#Cc1cccc(C#Cc2cccnc2)c1 | 96.4% | 93.9% | 90.3% | 59.1% | 229% | 101% | 84.4% | 84.3% | -23% (active) | -49.9% (active) | -46.3% (active) | 49.7% | 89.2% | 101% | 93.8% | 109% | 79.4% | 89.7% | 88% | 72.7%
12 | CNC(=O)c1cc(Oc2ccc3nc(NC(=O)Nc4ccc(C(F)(F)F)cc4)sc3c2)ccn1 | 92.9% | 53.5% | 71.1% | 65% | 55.3% | 73.4% | 92% | 98.8% | 68.1% | 73.3% | 70.6% | 70.4% | 48.5% | 93.9% | 37.7% | 105% | 70.9% | 24% | 30% | 58.4%
13 | CCOC(=O)c1cnn(-c2ccc(S(N)(=O)=O)cc2)c1N | 93.6% | 101% | 98% | 64.8% | 99.6% | 116% | 150% | 70.4% | 85.3% | 100% | 95.5% | 94.1% | 102% | 89.2% | 103% | 104% | 97.9% | 134% | 110% | 96.1%
14 | CN1CCN(Cc2ccc(NC(=O)c3cccc(C#Cc4c(N)ncc5ccc(F)cc45)c3)cc2C(F)(F)F)CC1 | -49.9% (active) | -19.6% (active) | 5.02% (active) | -69.5% (active) | -70.9% (active) | -93.5% (active) | -98.5% (active) | -78.9% (active) | -23.1% (active) | -61.4% (active) | -24.6% (active) | -33.6% (active) | -51.5% (active) | -57.7% (active) | -47.6% (active) | 6.69% (active) | -42.4% (active) | -57.4% (active) | -37.9% (active) | -44.7% (active)
15 | Nc1nc(N)c2c(n1)NC(c1ccc(Cl)cc1)CC(c1cccc(Nc3ccncc3)c1)=N2 (stereo not given) | 76.3% | 62.1% | 53% | 90.6% | 113% | 73.5% | 73.7% | 81.1% | 32.7% | 38.1% | 8.66% (active) | 55.9% | 39% | 90.4% | 73.8% | 84.2% | 41.6% | 82.3% | 77.9% | 100%
